Test results from the supplement of paper PMC10646978.
± gives the standard deviation.

How the values were obtained:
Conditions in all cases: modulator concentration 10 µM
[1] = system: RAW-Dual (murine macrophage reporter line); experiment: NF-kB reporter (SEAP) activity fold change vs agonist alone; higher = enhanced NF-kB activity
Summary of the method: (§1)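 RAW-Dual murine macrophage reporter cells were seeded at 50 000 per well in 384-well plates and pre-incubated 1 hour at 37 °C with compound pin-transferred to 10 μM final. After 1 hour, a PRR agonist was added and cells incubated overnight. Supernatant NF-κB (SEAP, QUANTI-Blue, 620 nm absorbance) and IRF (Lucia luciferase, QUANTI-Luc, luminescence) signals were divided by the mean agonist-only control on the same plate to give fold change. Two replicate plates were averaged, with errors by propagation.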

[2] = system: RAW-Dual (murine macrophage reporter line); experiment: IRF reporter (Lucia luciferase) activity fold change vs agonist alone; higher = enhanced IRF activity
Summary of the method: as §1

[3] = system: RAW-Dual (murine macrophage reporter line); experiment: viability score (confluency relative to resting cells, overnight) (fraction); higher = more viable, active = viable (0.7 or more)
Summary of the method: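 RAW-Dual macrophages in 384-well plates were treated overnight with compound at 10 μM final. IncuCyte imaging recorded confluency, and IncuCyte software built two confluency masks across every imaged well. The viability score expresses confluency relative to resting cells and was judged against a cutoff, which a compound met only if both masks exceeded 70% of resting cells.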

[4] = agonist: CpG ODN 1826 0.5 ug/mL

| SMILES | NF-kB reporter [1, 4] | NF-kB reporter ([1]; agonist: LPS 0.1 ug/mL) | NF-kB reporter ([1]; agonist: MPLA […]) | IRF reporter ([2]; agonist: 3'3'-cGAMP 10 ug/mL) | IRF reporter ([2]; agonist: LPS 0.1 ug/mL) | IRF reporter ([2]; agonist: MPLA […]) | viability score [3] |
| --- | --- | --- | --- | --- | --- | --- | --- |
| Cc1cccc(N(CC(=O)Nc2ccc3c(c2)OCO3)S(C)(=O)=O)c1 | 0.716 ± 0.06 | 0.934 ± 0.068 | 1 ± 0.098 | 0.784 ± 0.04 | 1.19 ± 0.071 | 1.22 ± 0.13 | 1.02 (active) |
| CCOC(=O)C1C(=O)C=C(C)C(C(=O)OCC)C1c1ccc(Br)cc1 (configuration not stated) | 1.05 ± 0.083 | 1.01 ± 0.093 | 1.06 ± 0.07 | 1.17 ± 0.047 | 1.3 ± 0.17 | 1.25 ± 0.19 | 1 (active) |
| COc1ccc(-c2oc(N=Cc3ccccc3O)c(C#N)c2-c2ccc(OC)cc2)cc1 | 0.895 ± 0.075 | 1.21 ± 0.079 | 0.997 ± 0.035 | 0.921 ± 0.2 | 1.05 ± 0.089 | 1.12 ± 0.18 | 1 (active) |
| O=C(O)CCCNc1c(C(=O)Nc2ccc(Cl)cc2)cc([N+](=O)[O-])cc1[N+](=O)[O-] | 0.817 ± 0.065 | 0.813 ± 0.057 | 0.942 ± 0.049 | 0.629 ± 0.022 | 1.11 ± 0.12 | 1.42 ± 0.24 | 0.511 (inactive) |
| CCCCCCCCCCCC1=C(O)C(=O)C=C(O)C1=O | 0.901 ± 0.22 | 0.642 ± 0.034 | 0.675 ± 0.045 | 0.566 ± 0.019 | 0.823 ± 0.09 | 0.774 ± 0.086 | 0.167 (inactive) |
| Cc1cc(-c2ccc(NC(=O)c3ccc([N+](=O)[O-])cc3)c(C)c2)ccc1NC(=O)c1ccc([N+](=O)[O-])cc1 | 0.994 ± 0.067 | 0.988 ± 0.06 | 0.928 ± 0.064 | 0.966 ± 0.057 | 1.26 ± 0.08 | 1.15 ± 0.27 | 0.999 (active) |
| CS(=O)(=O)N(Cc1ccccc1)c1ccc(C(=O)NCCSCc2ccc(Cl)cc2)cc1 | 0.924 ± 0.099 | 0.976 ± 0.062 | 1.01 ± 0.097 | 1.01 ± 0.028 | 1.54 ± 0.25 | 1.13 ± 0.14 | 1.01 (active) |
| CC(=O)Nc1c(-c2ccc3ccccc3c2)nc2ccccn12 | 1.37 ± 0.33 | 0.942 ± 0.079 | 1.07 ± 0.11 | 0.949 ± 0.032 | 1.14 ± 0.15 | 1.16 ± 0.14 | 0.995 (active) |
| COc1ccc(-c2cc(C(F)(F)F)n3nc(C(=O)Nc4cc(OC)c(OC)c(OC)c4)c(Cl)c3n2)cc1OC | 0.885 ± 0.081 | 1.01 ± 0.089 | 0.795 ± 0.058 | 0.566 ± 0.14 | 1.27 ± 0.19 | 1.1 ± 0.12 | 1.01 (active) |
| C=CC(=O)Nc1cccc(Oc2nc(Nc3ccc(N4CCN(C)CC4)cc3)nc3ccsc23)c1 | 0.0541 ± 0.0029 | 0.0574 ± 0.0052 | 0.184 ± 0.036 | 0.0243 ± 0.0019 | 0.0856 ± 0.0056 | 0.0904 ± 0.035 | 0.0526 (inactive) |
| Cc1nnc(NN=Cc2ccc(Cl)c([N+](=O)[O-])c2)[nH]c1=O | 1.08 ± 0.12 | 1.02 ± 0.088 | 1.09 ± 0.045 | 1.01 ± 0.17 | 1 ± 0.082 | 1.07 ± 0.13 | 0.997 (active) |
| Cc1ccc(-c2ncnn2-c2ccc(Cl)cc2)cc1 | 0.922 ± 0.072 | 0.785 ± 0.051 | 1.02 ± 0.11 | 0.695 ± 0.036 | 1.26 ± 0.073 | 1.4 ± 0.15 | 1.01 (active) |
| N#C[C@@H]1CCCN1C(=O)CNC12CC3CC(CC(O)(C3)C1)C2 | 0.79 ± 0.14 | 0.851 ± 0.15 | 0.862 ± 0.048 | 0.863 ± 0.06 | 1.05 ± 0.18 | 1.11 ± 0.21 | 0.993 (active) |
| OC1C=C2CCN3Cc4cc5c(cc4C(C1O)C23)OCO5 (configuration not stated) | 1.1 ± 0.099 | 0.352 ± 0.029 | 1.35 ± 0.14 | 0.678 ± 0.062 | 0.751 ± 0.072 | 1.04 ± 0.19 | 0.71 (active) |
| OCCN(CCO)CC(O)Cn1c2ccc(Br)cc2c2cc(Br)ccc21 (configuration not stated) | 0.301 ± 0.024 | 0.484 ± 0.035 | 0.617 ± 0.06 | 0.742 ± 0.024 | 1.42 ± 0.24 | 1.35 ± 0.15 | 0.94 (active) |
| CCOC(=O)C1=C(C)NC(C)=C(C(=O)OCC)C1c1ccc(Cl)c(Cl)c1 | 0.693 ± 0.23 | 0.996 ± 0.078 | 0.832 ± 0.079 | 1.05 ± 0.045 | 1.19 ± 0.19 | 1.37 ± 0.29 | 0.998 (active) |
| N#Cc1c(NC(NC(=O)c2cccs2)C(Cl)(Cl)Cl)sc2c1CCCC2 (configuration not stated) | 0.669 ± 0.038 | 1.13 ± 0.076 | 0.878 ± 0.1 | 0.66 ± 0.022 | 0.694 ± 0.086 | 0.69 ± 0.073 | 0.986 (active) |
| COc1cc2c(Oc3ccc4[nH]c(C)cc4c3F)ncnc2cc1OCCCN1CCCC1 | 0.607 ± 0.097 | 1.03 ± 0.052 | 1.09 ± 0.11 | 0.927 ± 0.043 | 1.22 ± 0.082 | 1.35 ± 0.12 | 1 (active) |
| Brc1ccc(C(Cc2ccccc2)Nc2ccccn2)cc1 (configuration not stated) | 0.255 ± 0.014 | 1.07 ± 0.071 | 0.929 ± 0.084 | 1.27 ± 0.042 | 1.75 ± 0.12 | 1.28 ± 0.12 | 0.959 (active) |
| CN(C)c1cncc(OC2CCN(S(C)(=O)=O)C2)n1 (configuration not stated) | 1.02 ± 0.12 | 1.12 ± 0.1 | 0.911 ± 0.04 | 0.836 ± 0.045 | 0.951 ± 0.064 | 0.923 ± 0.07 | 1.01 (active) |
| O=C(NCC1(c2ccc(F)cc2)CCOCC1)c1cnc2ccccc2n1 | 1.01 ± 0.05 | 1.1 ± 0.094 | 1.02 ± 0.12 | 1.08 ± 0.06 | 1.2 ± 0.093 | 1.42 ± 0.12 | 1.01 (active) |
| O=C(c1ccc(OC(F)(F)F)cc1)N1CCC(Oc2cccnn2)CC1 | 1.04 ± 0.094 | 1.25 ± 0.1 | 0.926 ± 0.049 | 1.03 ± 0.073 | 1.08 ± 0.065 | 1.15 ± 0.087 | 1.01 (active) |
| Cc1ccc(CNC(=O)CN(c2cccc3ccccc23)S(C)(=O)=O)cc1 | 0.97 ± 0.078 | 1.03 ± 0.098 | 0.957 ± 0.073 | 1.08 ± 0.031 | 1.47 ± 0.28 | 1.07 ± 0.096 | 1.01 (active) |
| CC(=O)Nc1ccc2nc(NC(=O)c3ccco3)sc2c1 | 1.05 ± 0.083 | 1.03 ± 0.09 | 0.95 ± 0.072 | 0.827 ± 0.046 | 1.03 ± 0.069 | 0.744 ± 0.084 | 1 (active) |
| CC(C)c1nc(CN(C)C(=O)N[C@@H](CCN2CCOCC2)C(=O)N[C@H](CC[C@H](Cc2ccccc2)NC(=O)OCc2cncs2)Cc2ccccc2)cs1 | 1.29 ± 0.073 | 0.959 ± 0.076 | 1.14 ± 0.036 | 0.687 ± 0.032 | 0.842 ± 0.11 | 0.839 ± 0.18 | 1 (active) |
| Cc1cc(C)nc(SCCCCSc2nc(C)cc(C)n2)n1 | 1.03 ± 0.062 | 0.975 ± 0.14 | 0.944 ± 0.025 | 1.13 ± 0.14 | 0.979 ± 0.11 | 0.909 ± 0.21 | 0.996 (active) |
